Experimental data: the supplement of paper PMC3334620
Over roughly 33,000 sequences, “E-score (-0.5 to 0.5)” has its median near -0.016; the highest 2% begin near 0.31. Shown is part of a subset that was picked to be rich in the highest values.

What follows are sequences tested against Cst6 (UniProt P40535) (assay: PBM E-score (8-mer binding enrichment) (E-score (-0.5 to 0.5)); higher = stronger / more preferred TF binding). Settings: protein concentration: 200 nM; construct: GST-DNA-binding domain.
Chain of UniProt P40535 (P40535 whole entry, the tested form may be a part): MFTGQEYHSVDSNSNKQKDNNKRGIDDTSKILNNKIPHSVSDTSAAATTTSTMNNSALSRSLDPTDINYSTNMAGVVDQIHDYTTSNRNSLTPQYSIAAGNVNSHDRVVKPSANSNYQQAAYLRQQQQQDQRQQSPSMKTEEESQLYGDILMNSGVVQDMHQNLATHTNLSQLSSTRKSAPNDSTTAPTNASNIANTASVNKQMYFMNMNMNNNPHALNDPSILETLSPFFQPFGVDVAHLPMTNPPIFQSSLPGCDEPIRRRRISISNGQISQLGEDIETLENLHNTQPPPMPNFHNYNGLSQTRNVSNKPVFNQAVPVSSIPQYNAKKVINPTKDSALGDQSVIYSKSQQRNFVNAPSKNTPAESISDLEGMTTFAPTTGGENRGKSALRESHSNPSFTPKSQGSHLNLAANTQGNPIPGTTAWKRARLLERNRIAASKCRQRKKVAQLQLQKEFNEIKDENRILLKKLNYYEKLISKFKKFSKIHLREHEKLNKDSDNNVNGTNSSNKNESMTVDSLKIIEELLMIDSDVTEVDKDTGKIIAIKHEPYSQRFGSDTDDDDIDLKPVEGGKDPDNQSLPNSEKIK
In short: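 GST-tagged yeast TFs (full-length or DNA-binding domain) were made by PURExpress in vitro transcription/translation and applied at about 100-200 nM to universal all-10-mer Agilent arrays. The arrays were made double-stranded by primer extension, on fresh or once-stripped slides. Bound protein was detected with fluorescent anti-GST, and scans were normalised with masliner. Each ungapped eight-base word, pooled with its reverse complement, received an E-score (modified Wilcoxon-Mann-Whitney statistic) from the Universal PBM Analysis Suite.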
With ACCGACGA the “PBM E-score” value was -0.0237.
With GATACGCA the “PBM E-score” value was 0.0359.
In the case of CTTACTGA, the “PBM E-score” value is reported as -0.0696.
For GTGATGGA, the “PBM E-score” value was 0.0419.
In the case of GTTACGCA, the “PBM E-score” value is reported as 0.266.
CCAGGCTC was tested, and the “PBM E-score” value was -0.28.
In the case of CCGTACCG, the “PBM E-score” value is reported as -0.0599.
With TAAAGTCA the “PBM E-score” value was 0.0375.
With CATTATCA the “PBM E-score” value was 0.137.
CCACGTCG was tested, and the “PBM E-score” value was -0.196.
With TGATCGCA the “PBM E-score” value was 0.0445.
In the case of ATGCGTCA, the “PBM E-score” value is reported as 0.444.
AAACGTCT was tested, and the “PBM E-score” value was 0.14.
For GAAATTGA, the “PBM E-score” value was 0.153.
For ATGATGCC, the “PBM E-score” value was 0.347.
In the case of CTCCTGGC, the “PBM E-score” value is reported as -0.195.
In the case of AATTACGA, the “PBM E-score” value is reported as 0.286.
For ACGATGAT, the “PBM E-score” value was 0.206.
With ACCGTGAC the “PBM E-score” value was 0.291.
With CCACGCAA the “PBM E-score” value was 0.043.
In the case of ACGTCATG, the “PBM E-score” value is reported as 0.495.
With ATAATGAC the “PBM E-score” value was 0.295.
With GCTGGCAA the “PBM E-score” value was -0.106.
For GTTGACGA, the “PBM E-score” value was 0.192.
With TAGCCCGA the “PBM E-score” value was -0.177.
In the case of CATAGTTC, the “PBM E-score” value is reported as 0.0666.
With GTCCGAGA the “PBM E-score” value was 0.0681.
With TATGACGA the “PBM E-score” value was 0.424.
For TATACCGA, the “PBM E-score” value was 0.00086.
ACTACCCT was tested, and the “PBM E-score” value was -0.111.
For TCCATAAA, the “PBM E-score” value was 0.123.
For ACCAGCAT, the “PBM E-score” value was -0.104.
AGGTGACG was tested, and the “PBM E-score” value was 0.452.
In the case of TCTTCACA, the “PBM E-score” value is reported as 0.113.
In the case of ATTTTCTG, the “PBM E-score” value is reported as 0.115.
In the case of AGGTATAC, the “PBM E-score” value is reported as 0.0822.
With GCGCTCAA the “PBM E-score” value was -0.165.
With TCAAGCGA the “PBM E-score” value was -0.00748.
AAGCCATG was tested, and the “PBM E-score” value was -0.124.
GACCTTAA was tested, and the “PBM E-score” value was -0.0362.
CCTCAACG was tested, and the “PBM E-score” value was -0.102.
With CGTGAGAG the “PBM E-score” value was -0.269.
ATCAGACA was tested, and the “PBM E-score” value was -0.00162.
In the case of AAAAATTC, the “PBM E-score” value is reported as 0.186.
For ATGTCACG, the “PBM E-score” value was 0.396.
With GGGAAGAA the “PBM E-score” value was -0.0773.
With CGTAAAGA the “PBM E-score” value was 0.167.
For AGGATACC, the “PBM E-score” value was -0.251.
ATTGAAAC was tested, and the “PBM E-score” value was 0.194.
GTAATAAC was tested, and the “PBM E-score” value was 0.197.
CTCACCAC was tested, and the “PBM E-score” value was -0.0767.
TAACAAAA was tested, and the “PBM E-score” value was 0.353.
For GGCATACA, the “PBM E-score” value was -0.102.
For AAAGCGCT, the “PBM E-score” value was 0.183.
With AACAATAT the “PBM E-score” value was 0.37.
In the case of CATGTCAG, the “PBM E-score” value is reported as 0.144.
With CGACGGGC the “PBM E-score” value was 0.0567.
In the case of AACCTACG, the “PBM E-score” value is reported as -0.043.
In the case of TATGACCA, the “PBM E-score” value is reported as 0.202.
With CATGCAAA the “PBM E-score” value was 0.142.
GTAATGAC was tested, and the “PBM E-score” value was 0.377.
In the case of CATCAAAG, the “PBM E-score” value is reported as 0.0154.
CTACTTAC was tested, and the “PBM E-score” value was 0.127.
For CAATGACA, the “PBM E-score” value was 0.341.
In the case of CATCATGC, the “PBM E-score” value is reported as 0.362.
ATTAACGC was tested, and the “PBM E-score” value was 0.0112.
In the case of GCGTATTA, the “PBM E-score” value is reported as 0.0768.
ATAAAAAA was tested, and the “PBM E-score” value was 0.234.
CGGTCCTC was tested, and the “PBM E-score” value was -0.133.
For TACCCGAA, the “PBM E-score” value was -0.133.
With AGTCATAC the “PBM E-score” value was 0.144.
With TAATGATA the “PBM E-score” value was 0.387.
In the case of GTTGATGA, the “PBM E-score” value is reported as 0.309.
With CGGATGAC the “PBM E-score” value was 0.321.
In the case of CTATTTAA, the “PBM E-score” value is reported as -0.0505.
In the case of AATGATGA, the “PBM E-score” value is reported as 0.334.
With AATCCAAT the “PBM E-score” value was 0.139.
In the case of ACGGGGCC, the “PBM E-score” value is reported as 0.00152.
ACGCGATG was tested, and the “PBM E-score” value was 0.122.
With TCTCGTCA the “PBM E-score” value was 0.329.
With AATCCACC the “PBM E-score” value was -0.121.
CATTGACA was tested, and the “PBM E-score” value was 0.0835.
AGAGCGGA was tested, and the “PBM E-score” value was -0.0178.
With GTGCAGAA the “PBM E-score” value was 0.0789.
In the case of GCGTCAAA, the “PBM E-score” value is reported as 0.151.
AATGGTGA was tested, and the “PBM E-score” value was 0.184.
With GTGTCAGA the “PBM E-score” value was -0.0004.
For ACGCGGCG, the “PBM E-score” value was 0.363.
With ATTAAAAG the “PBM E-score” value was 0.173.
In the case of CGCCAGCC, the “PBM E-score” value is reported as -0.193.
With ACACGGCG the “PBM E-score” value was 0.394.
In the case of AATTATTC, the “PBM E-score” value is reported as 0.219.
ATTCGTCA was tested, and the “PBM E-score” value was 0.423.
In the case of CCGATGAG, the “PBM E-score” value is reported as -0.087.
AACTTCCA was tested, and the “PBM E-score” value was -0.178.
In the case of GAGGGCTA, the “PBM E-score” value is reported as -0.27.
With AGCCACAG the “PBM E-score” value was -0.232.
In the case of GTCATCTA, the “PBM E-score” value is reported as 0.368.
GTTTTATA was tested, and the “PBM E-score” value was 0.122.
In the case of TGAAATCA, the “PBM E-score” value is reported as 0.322.
With AGGTCATG the “PBM E-score” value was 0.221.
With ATATTACC the “PBM E-score” value was 0.248.
With ATTATAAT the “PBM E-score” value was 0.259.
With CAGACGCA the “PBM E-score” value was -0.0613.
With TGAGGTAA the “PBM E-score” value was 0.414.
With ACGGATTC the “PBM E-score” value was 0.0332.
With CAGTCATC the “PBM E-score” value was -0.0341.
In the case of CCGGACGC, the “PBM E-score” value is reported as 8e-05.
With CTGTCACA the “PBM E-score” value was 0.0581.
In the case of ATGACGCA, the “PBM E-score” value is reported as 0.485.
ACAACCAT was tested, and the “PBM E-score” value was 0.325.
For ACGGCGCT, the “PBM E-score” value was 0.251.
With CCGGCACA the “PBM E-score” value was -0.136.
For CTATGTCC, the “PBM E-score” value was -0.152.
With AAGGGACA the “PBM E-score” value was -0.141.
AAATTATG was tested, and the “PBM E-score” value was 0.164.
For AAGTAAAA, the “PBM E-score” value was 0.148.
In the case of GCGGCACC, the “PBM E-score” value is reported as 0.311.
For ACGCTATC, the “PBM E-score” value was 0.093.
In the case of CTGACGTA, the “PBM E-score” value is reported as 0.489.
With CGGTCTTC the “PBM E-score” value was -0.0638.
CGAACTAG was tested, and the “PBM E-score” value was 0.0382.
In the case of CGGCGTCC, the “PBM E-score” value is reported as 0.113.
In the case of ATGCAAAA, the “PBM E-score” value is reported as 0.22.
For AATTTATA, the “PBM E-score” value was 0.263.
In the case of TCATTACA, the “PBM E-score” value is reported as 0.368.
For ACTCGCCA, the “PBM E-score” value was -0.037.
For AACTTGCT, the “PBM E-score” value was -0.117.
With AGGATGCC the “PBM E-score” value was 0.0165.
With GGTCAACC the “PBM E-score” value was -0.0743.
In the case of AAAGGCCA, the “PBM E-score” value is reported as -0.109.
For GAGACACA, the “PBM E-score” value was -0.0694.
For CAGGCGAG, the “PBM E-score” value was -0.261.
With AGTCATAG the “PBM E-score” value was 0.0637.
For GGTCATCA, the “PBM E-score” value was 0.247.
With ATATGTCA the “PBM E-score” value was 0.404.
ACAAAAAC was tested, and the “PBM E-score” value was 0.104.
With CAGTTGGC the “PBM E-score” value was -0.175.
With AAAATTAA the “PBM E-score” value was 0.115.
In the case of AGACGTCT, the “PBM E-score” value is reported as -0.207.
GACGCGGC was tested, and the “PBM E-score” value was 0.318.
With ACTATTAC the “PBM E-score” value was 0.201.
GGTCACAA was tested, and the “PBM E-score” value was -0.0375.
ATGACACA was tested, and the “PBM E-score” value was 0.349.
For AACGTCTC, the “PBM E-score” value was -0.0757.
ATACGTAC was tested, and the “PBM E-score” value was 0.198.
For GACACGCC, the “PBM E-score” value was 0.0155.
GGAAGTCA was tested, and the “PBM E-score” value was -0.14.
CAGGTGAC was tested, and the “PBM E-score” value was 0.258.
In the case of AGATTGAG, the “PBM E-score” value is reported as 0.228.
For AAACTGAT, the “PBM E-score” value was 0.0925.
In the case of GCGAAAAA, the “PBM E-score” value is reported as 0.197.
In the case of GGGACTCA, the “PBM E-score” value is reported as -0.353.
With ATGGCACG the “PBM E-score” value was 0.111.
With CAACGTTG the “PBM E-score” value was 0.31.
In the case of CTCATCAC, the “PBM E-score” value is reported as 0.146.
For CATCACTA, the “PBM E-score” value was 0.353.
AAATGACA was tested, and the “PBM E-score” value was 0.298.
With ACCAAACA the “PBM E-score” value was 0.277.
In the case of TGATGAAA, the “PBM E-score” value is reported as 0.289.
In the case of AGCATCAC, the “PBM E-score” value is reported as 0.0541.
With AATGATAA the “PBM E-score” value was 0.347.
For GGTCACCA, the “PBM E-score” value was -0.148.
In the case of AATCATGC, the “PBM E-score” value is reported as 0.0631.
With ACGCCGTG the “PBM E-score” value was 0.383.
With CTACATAA the “PBM E-score” value was -0.0447.
For GAGGAGGA, the “PBM E-score” value was -0.288.
With TAGGCTGA the “PBM E-score” value was -0.0803.
In the case of GGCACCAC, the “PBM E-score” value is reported as -0.1.
For AATACGGC, the “PBM E-score” value was 0.324.
In the case of AACGTCCA, the “PBM E-score” value is reported as 0.0436.
For AAACGCCG, the “PBM E-score” value was 0.36.
CATGCGGA was tested, and the “PBM E-score” value was -0.0527.
